# Source: ChEMBL document CHEMBL3433997, “St. Jude Leishmania screening dataset” (2016)
# How the values were obtained:
# Type in all cases: functional
# [1] = target: Solute carrier family 2, facilitated glucose transporter member 1 (Homo sapiens) (UniProt P11166); test: ST_JUDE_LEISH: Cytotoxicity at 2uM final concentration against transgenic Leishmania Mexicana promastigotes LmGLUT1 that are glucose transport deficient and complemented with the human glucose transporter GLUT1. Activity is measured by DNA content using SYBR green in vitro
# [2] = target: Hexose transporter 1 (Plasmodium falciparum) (UniProt O97467); test: ST_JUDE_LEISH: Cytotoxicity at 2uM final concentration against transgenic Leishmania Mexicana promastigotes LmPfHT that are glucose transport deficient and complemented with the Plasmodium falciparum hexose transporter. Activity is measured by DNA content using SYBR green in vitro
# [3] = target: Glucose transporter (Leishmania mexicana) (UniProt O61059); test: ST_JUDE_LEISH: Cytotoxicity at 2uM final concentration against transgenic Leishmania Mexicana promastigotes LmGT2 that are glucose transport deficient and complemented with the L. Mexicana glucose transporter 2. Activity is measured by DNA content using SYBR green in vitro
# Solute carrier family 2, facilitated glucose transporter member 1 (Homo sapiens), sequence (P11166 whole entry): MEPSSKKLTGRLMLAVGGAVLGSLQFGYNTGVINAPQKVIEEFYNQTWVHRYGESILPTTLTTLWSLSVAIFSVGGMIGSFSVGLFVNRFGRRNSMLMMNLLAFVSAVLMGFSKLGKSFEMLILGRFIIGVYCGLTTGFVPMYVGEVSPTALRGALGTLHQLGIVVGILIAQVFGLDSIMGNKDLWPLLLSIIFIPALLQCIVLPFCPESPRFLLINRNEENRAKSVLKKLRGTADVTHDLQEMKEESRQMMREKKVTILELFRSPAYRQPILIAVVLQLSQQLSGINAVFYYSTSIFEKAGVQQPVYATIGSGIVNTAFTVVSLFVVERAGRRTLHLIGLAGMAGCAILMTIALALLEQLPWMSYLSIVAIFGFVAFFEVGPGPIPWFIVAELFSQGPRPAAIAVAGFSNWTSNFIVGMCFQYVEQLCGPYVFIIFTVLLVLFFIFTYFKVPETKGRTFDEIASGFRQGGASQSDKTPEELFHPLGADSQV
Compound,inhibition [1],inhibition [2],inhibition [3]
COc1ccc2c(CCNc3nc(SC)ncc3C(=O)NCCc3ccc(F)cc3)c[nH]c2c1,2.09%,0.58%,1.11%
O=C(/C=C/c1ccc(Cl)c(Cl)c1)NCCCCCN1CCC(c2c[nH]c3c(-c4ccccc4)cccc23)CC1,0.48%,4.3%,3.07%
c1ccc2[nH]c(-c3ccc(-c4ccc(CN5CCN(c6ccncc6)CC5)cc4)cc3)nc2c1,21.3%,15.4%,6.31%
COc1ccc(C(c2ccc(N(C)C)cc2)c2ccc(N(C)C)cc2)cc1,95.3%,94.5%,84.9%
Cc1ccc(OCCCON2C(=N)N=C(N)NC2(C)C)cc1C,2.79%,2.67%,1.46%
CCC(CC)(Cc1ccccc1)NC(=O)[C@H](CC1CCCCC1)Nc1ccc(C#N)c2ccccc12,-1.5%,-0.75%,-0.23%
Nc1ncc(-c2cn[nH]c2)cc1-c1nc2ccc(Cl)cc2[nH]1,2.56%,3.75%,3.89%
CN(C)CCOc1ccc2c(c1)CN(C)CC2c1ccccc1 (configuration not stated),1.17%,0.33%,0.03%
CCCc1cc(=O)[nH]c(-n2nc(C)cc2NC(=O)C(CC)c2ccccc2)n1 (configuration not stated),35%,38.3%,4.69%
CCCNCc1ccc(-c2ccc(CN(Cc3cccs3)C(=O)C3CCN(C)CC3)cc2)nc1,2.14%,0.83%,-0.89%
Nc1cccc(CNCc2ccc(-c3ccc(-c4nc5ccccc5[nH]4)s3)cc2)c1,2.71%,-0.53%,2.48%
Cc1ccc(Cc2c[nH]c(NCCSCc3ccc(CN(C)C)s3)nc2=O)cn1,1.24%,1.14%,2.78%
O=C(Nc1ccc(Oc2ccccc2)cc1)N(CCN1CCCC1)Cc1ccc(-c2ccc(CN3CCNCC3)cc2)cc1,0.02%,1.54%,0.38%
COc1ccc(C2CCN(CCCCNC(=O)c3ccc(NC(=O)c4ccc(Cl)cc4)cc3)CC2)cc1Cl,-0.02%,0.63%,4.45%
FC(F)(F)c1ccc2[nH]c(-c3ccc(-c4cccc(CNCc5cnn(-c6ccccc6)n5)c4)cc3)nc2c1,2.04%,1.86%,-0.02%
CN1CCN(C(=O)CN2CCC3(CCC2=O)NC(=O)c2ccccc2O3)CC1 (configuration not stated),3.76%,5.1%,3.13%
c1ccc2c(Nc3ccc(OCCOCCOc4ccc(Nc5c6ccccc6nc6ccccc56)cc4)cc3)c3ccccc3nc2c1,-2.9%,-1.87%,4.94%
O=C(Nc1cccc(-c2cccc(-c3nc4cc(F)ccc4[nH]3)c2)c1)c1c[nH]cn1,-0.8%,-0.5%,-1.75%
c1cc(CNCC2CCN(CC3CCCCC3)CC2)cc(-n2ccnc2)c1,-1.01%,-0.61%,0.1%
CN(c1ccc(NC(=O)Nc2cccc(Cl)c2)cc1)c1ccnc(N)n1,-0.39%,1.34%,-0.01%
N#Cc1ccc(NC(=O)NC2CCN(CCCCCNC(=O)/C=C/c3ccc(Cl)c(Cl)c3)CC2)cc1,3.11%,3.17%,6.31%
O=C(Nc1ccc(Cl)c(-c2nc3ccccc3[nH]2)c1)c1ccc(-c2ccc(Cl)cc2)o1,2.63%,4.17%,1.89%
N=C(/N=C(/NCCCCCCN/C(=N\C(=N)Nc1ccc(Cl)cc1)N1CCCCC1)N1CCCCC1)Nc1ccc(Cl)cc1,-2.47%,-2.65%,-0.71%
O=C(NC1CC1)c1cnc(N2CCCC(c3ccccc3)C2)c(Cl)c1 (configuration not stated),0.97%,-0.31%,-4.58%
CC(C)(C)c1ccc(NC(=O)c2ccc(CN3CCCN(CC4CCCCC4)CC3)cc2)cc1,3.27%,1.6%,5.35%

Compound,inhibition [1],inhibition [2],inhibition [3]
Cc1c2c(nn1-c1ccccc1)C(c1ccccc1)N(c1ccccc1)C2=O (configuration not stated),-0.43%,0.43%,0.75%
CNC(=O)COc1cc(C)c(C2CCN(CCCCNC(=O)c3ccc(-c4ccc(C(F)(F)F)cc4)cc3)CC2)cc1C,2.41%,2.32%,1.85%
COc1ccc2nccc([C@@H](O)CN3CCC(NCCOc4ccccc4C#N)CC3)c2c1,4.87%,2.43%,6.46%
CNCc1cccc2nc(-c3csc(Cc4cc(Cl)ccc4OCC(C)C)n3)[nH]c12,-0.53%,0.5%,-0.08%
CCCCCCN1CCC(NCc2ccc(CN(C)C)cc2)CC1,0.45%,2.27%,-7.52%
Cc1ccoc1C(=O)Nc1cccc(-c2cccc(-c3nc4ccccc4[nH]3)c2)c1,12.3%,6.56%,5.58%
CCCC(CNC(=O)c1cc2c(Cl)cc(Cl)cc2[nH]1)CNc1cc(=O)c2ccccc2[nH]1 (configuration not stated),1.99%,2.64%,2.5%
COc1ccccc1N(C)CCNc1cc(C)nc(Nc2ccccc2)n1,11.5%,8.65%,5.05%
CC(C)CNCc1ccc(-c2cccc(CN(C(=O)NCCc3ccccc3)C3CCN(Cc4ccccc4)CC3)c2)cc1,9.24%,11%,8.02%
CCOC(=O)C1CCN(CCCNC(=O)/C(=C/C=C/c2cc3cc(Cl)c(Cl)cc3[nH]2)OC)CC1,-1.12%,4.1%,0.42%
Cc1cc(Nc2ccc(O)cc2)nc2cc(O)ccc12,3.16%,1.93%,3.51%
O=C(c1ccc2ccccc2n1)N1CCCc2cc(Br)ccc21,8.95%,1.96%,0.16%
CC(C)C[C@@H](/C=N/N1CC(=O)NC1=O)NC(=O)[C@H](CC(C)C)NC(=O)c1ccc(OCCN2CCOCC2)cc1,-0.34%,2.99%,1.11%
COc1cc(Cc2cnc(N)nc2N)cc(OCCCC(=O)O)c1OC,2.98%,1.62%,1.78%
c1ccc(C2CCC(N3CCC(N4CCN(c5ccccc5)CC4)CC3)CC2)cc1 (configuration not stated),5.35%,7.92%,8.3%
COc1cccc(-c2cc(C(F)(F)F)n3ncc(C(=O)Nc4cc(Cl)ccc4O)c3n2)c1,0.65%,1.53%,-2.22%
CN(C)CCCOc1ccc(CNCc2cccc(Oc3ccc(Cl)cc3)c2)cc1,6.24%,2.32%,3.82%
COc1cc2ncnc(Nc3ccc(OCc4ccccc4)c(C(F)(F)F)c3)c2cc1OC,1.67%,0.75%,0.32%
O=C(NC1CCN(Cc2ccccc2)CC1)c1ccc(-c2nc3cc(F)c(F)cc3[nH]2)s1,3.16%,3.84%,5.72%
COc1c(C2CCN(CCCCNC(=O)C=Cc3ccccc3C(F)(F)F)CC2)ccc2c1CCCC2,-0.06%,-0.81%,-0.49%
CS(=O)(=O)Cc1ccc(Nc2nccc(-c3c(-c4cccc(NC(=O)c5c(F)cccc5F)c4)nn4ncccc34)n2)cc1,12%,8.45%,2.78%
O=C(Nc1ccccc1O)c1ccc(S(=O)(=O)c2ccc(Cl)cc2)cc1,5.52%,4.67%,6.69%
Cc1noc(C)c1-c1cccc(CNCc2cccc(-c3cccc(-c4nc5cc(F)ccc5[nH]4)c3)c2)c1,-2.23%,5%,0.55%
CC(C)C[C@H](NC(=O)c1cc2ccccc2s1)C(=O)N[C@H]1CCN(Cc2ccc(OC[C@@H]3CCCN3C)c(Cl)c2)C1,10.8%,10.6%,8.09%
